MARV entry inh = blocks Marburg virus binding to or entry into cells. AID 540276. 1.8% of 300,000 active. Marburg virus pseudotyped entry inhibition, cell reporter. Potency, µM (titrated, usually from 37.8 µM), inactives show top-dose activity change, negative = inhibition, actives largely listed as inhibitors; calls by dose curve; tested in HEK293 cells; note: potency is the fitted concentration of half-maximal effect
HCMV antiviral = human cytomegalovirus inhibition | HFF cells, HCMV-luciferase reporter, 72 h; stronger effect = lower value | activity change, negative = inhibition, % at 57.5 µM | 4.5% of 410,000 active; in the data active = activity change below about -60%; inconclusive = no clear call, values can overlap the other calls; inactive = above about -39%
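Two-dose cell screen: HFF monolayers treated with compounds and infected with luciferase-expressing HCMV at 1 PFU/cell, 72 h at 37C, then lysed for luciferase measurement.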
Lassa entry inh = blocks Lassa virus binding to or entry into cells. Lassa virus pseudotype entry inhibition, cell reporter. Potency, µM (series often up to 37.9 µM), for the others: at the highest dose activity change, negative = inhibition, actives largely listed as inhibitors. AID 540256. 1.2% of 300,000 active; calls by dose curve; tested in HEK293 cells; note: potency is the fitted concentration of half-maximal effect; nearly all actives have a fitted effect of over 50% in size
FMDV inh = foot and mouth disease virus antiviral activity; FMDV antiviral cell-based qHTS; Potency, µM (doses to about 57.9 µM), inactives show at the highest dose activity change, negative = inhibition, most hits filed as inhibitors; 1.2% of 410,000 active; calls by dose curve; tested in HEK293T cells; note: read-out not given here; potency is the fitted concentration of half-maximal effect; nearly all actives have a fitted effect of over 45% in size
The depositor's hits bear a star; ? = inconclusive; / = not tested or not shown; [ ] = remark or other dose. Compounds with a hit are over-represented: about 6.2% of the library has one in this group of screens. % is set by controls: 0 for no effect and ±100 for the full control effect.

SMILES | MARV entry inh | HCMV antiviral | Lassa entry inh | FMDV inh
CCOc1ccc(/C=N/Nc2ccc(C(F)(F)F)cc2[N+](=O)[O-])cc1O | ? | -13 | ? | 0%
CCOC(=O)N1CCC(NC(=O)C2CCN(C(=O)c3cc4oc(C)cc4n3Cc3c(F)cccc3Cl)CC2)CC1 | / | -2 | / | -8%
Cc1cc(Br)cc2c(C(=O)Nc3c(C)n(C)n(-c4ccccc4)c3=O)cc(-c3cccs3)nc12 | 6.5µM* | -63* | ? | /
COc1cc(C=C(C#N)C#N)cc(O)c1O | 14% | / | / | /
O=c1[nH]c(=S)[nH]c2c1C(c1ccc(F)cc1)OC(CCc1ccccc1)C2 (configuration not stated) | / | -1 | / | -22%
CC(c1ccccc1)N1C(=O)c2ccc(C(=O)Nc3ccccc3C(=O)O)cc2C1=O (configuration not stated) | / | -80* | / | 20%
COc1ccccc1CC(=O)N1CCN(c2cccc(C(F)(F)F)c2)CC1 | ? | -70* | ? | /
Cc1ccccc1-c1cc(-n2ccnc2)ncn1 | / | / | / | 1%
CN(C(=O)c1cnc(N2CCN(c3ncccn3)CC2)c2ccccc12)c1ccc(Cl)cc1 | ? | ? | ? | 20µM*
COc1ccc(-c2cn3c(n2)CCC3)cc1 | -27% | 44 | -24% | 35%
O=C(O)c1[nH]c2ccc(Cl)cc2c1CC(=O)N1CCN(C(=O)c2ccco2)CC1 | 11% | 6 | 10% | 0%
CCc1ccccc1NC(=O)NC(CC)Cn1nnc2ccccc2c1=O (configuration not stated) | 17%[46.1 µM] | 33 | ? | -19%
N#CC(C#N)=C1C=CC=CN1/C(=C\c1ccco1)C(=O)c1ccc(-c2ccccc2)cc1 | 16µM* | -101* | ? | 14µM*
CC(=O)Cc1cc(O)c2ccccc2c1OC(=O)c1ccccc1 | -19%[46.1 µM] | -73* | -26%[46.1 µM] | -16%
O=C(c1ccc(N2CCN(C(=O)c3ccc(F)c(F)c3)CC2)cc1)c1cccc(F)c1 | / | -72* | / | 0%
Cc1ccccc1N1C(=O)NC(=O)/C(=C\c2cc(Br)c(N3CCOCC3)o2)C1=O | ? | 52 | 3% | 16µM*
COc1ccc(CCC(=O)Nc2ccc(OC)c(S(=O)(=O)N3CCCCC3)c2)cc1OC | / | -20 | / | ?
O=C(COc1ccc(Br)cc1CO)Nc1ccc(S(=O)(=O)N2CCCC2)cc1 | ? | ? | 0% | 35µM*
COC(=O)c1cccc(C(=O)N2CCc3c(cnc(C)c3CNC(=O)/C=C/c3cccs3)C2)c1 | / | / | / | -8%
Cc1nc(SC(C)C(=O)Nc2ccccc2Cl)cc(-c2ccccc2)n1 (configuration not stated) | ? | -70* | ? | 0%
COc1ccc(/C=c2\sc3nc(=O)c(C)nn3c2=O)c(OC)c1 | / | -62* | / | 2%
O=C(N/N=C/c1cccnc1)C1CC1(c1ccccc1)c1ccccc1 (configuration not stated) | ? | -67* | -5% | -19%
Cc1ccc(C(=O)OCC(=O)c2cc(C)n(CC3CCCO3)c2C)cc1 (configuration not stated) | ? | 10 | -10% | -13%
COc1ccc(N2C(=O)/C(=C/c3ccc(OC)c(OC)c3)C(=O)NC2=S)cc1 | / | 6 | / | -16%
CC(C)Cn1c(N)c(C(=O)COC(=O)/C=C/c2cccs2)c(=O)n(C)c1=O | ? | -73* | ? | 18µM*
SMILES | MARV entry inh | HCMV antiviral | Lassa entry inh | FMDV inh
CN1C(=CC=C2C=C(I)C(=O)C(I)=C2)C(C)(C)c2ccccc21 | -3%[46.1 µM] | -77* | 12% | 22µM*
O=C(CCCn1c(=S)[nH]c2cc3c(cc2c1=O)OCO3)NCCc1ccc(Cl)cc1 | / | -74* | / | -21%
CCC1CCCCN1CCCNC(=O)CSc1nc2nc(C)c(Cc3ccc(C)cc3)c(C)n2n1 (configuration not stated) | 11µM* | -33 | ? | -9%
CCOC(=O)c1cnc(SCC(=O)Nc2cc(OC)ccc2OC)nc1N | ? | 7 | 8% | 14µM*
C=C1C(=O)[C@]23C[C@H]1CCC2[C@]1(C)C(=O)CC[C@@](C)(C(=O)O)C1C[C@@H]3O (some centres not stated) | / | -19 | / | 35µM*
CCNC(=O)C1CCCN(Cc2ccc(OCc3ccccc3)cc2)CC1 (configuration not stated) | / | -64* | / | 6%
C=CCOc1ccccc1CNc1ccc2c(c1)OCCO2 | ? | / | 11µM* | 18µM*
O=C(C1CC(=O)N(c2ccc3c(c2)OCCO3)C1)N1CCN(c2ccccc2O)CC1 (configuration not stated) | / | 20 | / | ?
O=C(Nc1cccc(S(=O)(=O)NC2=NCCC2)c1)c1ccc(C(F)(F)F)cc1 | -15% | -60* | 0% | -24%
CCOc1ccccc1NC(=O)CSc1ccc2nc(-c3ccccc3)cn2n1 | / | 5 | -14%[46.1 µM] | -9%

High-throughput results from PubChem BioAssay.
